Hits are enriched below; roughly 10% of the tested compounds scored in any of these assays.
GPT2 inh: Primary qHTS assay for inhibitors of Glutamate pyruvate transaminase 2 (GPT2); Recombinant GPT2, coupled pyruvate oxidase/HRP Amplex Red fluorescence; Alanine aminotransferase 2 (Homo sapiens), Q8TD30; Potency, µM (titrated, usually from 57.7 µM), hits mostly inhibitors; 100,000 compounds, 0.25% hits; note: nearly all actives have a fitted effect of over 60% in size
Target sequence (Q8TD30 whole entry, looked up): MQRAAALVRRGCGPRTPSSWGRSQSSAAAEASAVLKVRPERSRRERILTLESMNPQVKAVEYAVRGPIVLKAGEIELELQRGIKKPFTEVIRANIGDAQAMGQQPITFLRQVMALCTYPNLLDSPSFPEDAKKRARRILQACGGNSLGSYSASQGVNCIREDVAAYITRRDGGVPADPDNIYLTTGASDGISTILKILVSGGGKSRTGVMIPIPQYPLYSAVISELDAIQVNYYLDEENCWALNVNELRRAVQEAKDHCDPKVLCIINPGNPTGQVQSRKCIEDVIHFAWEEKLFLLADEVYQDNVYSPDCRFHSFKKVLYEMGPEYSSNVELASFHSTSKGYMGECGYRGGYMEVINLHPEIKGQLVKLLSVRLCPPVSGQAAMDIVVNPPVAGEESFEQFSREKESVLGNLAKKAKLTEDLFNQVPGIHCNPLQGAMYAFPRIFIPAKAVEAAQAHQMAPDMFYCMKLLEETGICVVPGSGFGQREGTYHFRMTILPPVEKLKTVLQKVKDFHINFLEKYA
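GPT2 10ng/uL, a-KG 250uM, L-Ala 2mM, HEPES pH7.5 + 0.0001% Tween; 30 min RT. Then Amplex mix (PO/HRP/ThPP), 30 min RT dark, fluorescence. AOA 50uM used as positive control.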
HEK293 tox: Cytotoxic Profiling in HEK 293 Cell Line of Diverse Libraries Using Quantitative High-Throughput Screening. AID 1345083, 2018. HEK 293 viability, ATP luminescence (CellTiter-Glo), 48-72 h. 94,000 compounds, 6.6% hits. Potency, µM (highest dose often 115 µM), most hits filed as inhibitors; note: nearly all actives have a fitted effect of over 60% in size
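qHTS cytotoxicity; HEK 293, 250 cells/well; compound pinned; 48 or 72 hr, 37 degree Celsius, 5% CO2, 95% humidity; CellTiter-Glo, 10 min RT; luminescence (ATP).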
NPR1 antag: Natriuretic polypeptide receptor (hNpr1) antagonism - Primary qHTS. Atrial natriuretic peptide receptor 1 (Homo sapiens), P16066. HEK293 hNpr1 GloSensor cGMP, ANP-stimulated luminescence. Potency, µM (highest dose often 46.3 µM), actives largely listed as inhibitors. 76,000 compounds, 1.6% hits; calls by dose curve; note: nearly all actives have a fitted effect of over 60% in size
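Compound pre-incubated 30 min at room temperature on GloSensor-loaded HEK293 cells stably carrying hNpr1 and the pGS-40F cGMP biosensor. Stimulation uses hNppA at 0.1 nM final; luminescence is taken at baseline and 20 min post-agonist.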
FLuc inh-1: Firefly luciferase inhibition profiling of diverse chemical library using quantitative high-throughput screening; Luciferin 4-monooxygenase (Photinus pyralis), P08659; purified P. pyralis luciferase, luminescence, biochemical; Potency, µM (series often up to 115 µM), most hits filed as inhibitors; 76,000 compounds, 2.5% hits; AID 1347043, 2019; note: nearly all actives have a fitted effect of over 65% in size
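Luminescence read by CCD imaging after purified firefly luciferase (10nM final) was added to substrate buffer holding 10uM D-luciferin and 10uM ATP, pH 7.5, pre-dosed with compound.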
NIH3T3 tox: Cytotoxic Profiling in NIH 3T3 Cell Line of Diverse Libraries Using Quantitative High-Throughput Screening. Potency, µM (titrated, usually from 96.7 µM), actives largely listed as inhibitors. NIH 3T3 viability, CellTiter-Glo ATP luminescence, 48-72 h. 94,000 compounds, 4.3% hits. AID 1345082, 2018; note: nearly all actives have a fitted effect of over 55% in size
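Luminescent ATP readout (CellTiter-Glo, 10 min RT) after 48 or 72 hr compound exposure of NIH 3T3 cells seeded at 400 cells/well in 1536-well format; quantitative HTS.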
FLuc SDR no ATP: Firefly luciferase (FLuc-C-HiBiT) SDR gain of signal screen - without ATP; shares compounds with FLuc inh-1; Purified FLuc-C-HiBiT, Nano-Glo HiBiT luminescence, no ATP; Potency, µM (top dose mostly 32.7 µM), usual class: activators; 1,300 compounds, 7.8% hits; AID 1963318, 2024; note: nearly all actives have a fitted effect of over 55% in size
FLuc SDR ATP: Firefly luciferase (FLuc-C-HiBiT) SDR gain of signal screen - plus ATP; AID 1963319, 2024; 1,300 compounds, 8.7% hits; Potency, µM (highest dose often 32.7 µM), most hits filed as activators; shares compounds with FLuc inh-1; purified FLuc-C-HiBiT + ATP, HiBiT complementation luminescence;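 note: signal reports ligand binding via conformational change of the enzyme rather than luciferase catalysis; nearly all actives have a fitted effect of over 55% in size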
FLuc inh-2: Firefly luciferase (FLuc-C-HiBiT) enzymatic inhibition screen - Functional assay; purified FLuc-C-HiBiT enzyme, luciferin luminescence; Potency, µM (doses to about 32.7 µM), hits mostly inhibitors; 1,300 compounds, 42% hits; AID 1963320, 2024; shares compounds with FLuc inh-1; note: nearly all actives have a fitted effect of over 70% in size
Large screens that a line does not name were inactive (follow-up assays come after a bar, where shown); [ ] = dose if it differs, or a comment. Unless noted, calls come from the whole dose curve; as a rule, active = well fitted curve in the direction sought with a large enough effect; inconclusive = small, poorly fitted or top-dose-only effect, or another doubt; inactive = no such curve, though single readings can be large; an effect the other way counts as inactive or inconclusive.

COc1ccc(-c2nc3cc(F)ccc3s2)cc1OC	none (no result: GPT2 inh, HEK293 tox, NPR1 antag, FLuc inh-1, NIH3T3 tox) | FLuc SDR no ATP inactive[3.62 µM] | FLuc SDR ATP inactive[3.62 µM] | FLuc inh-2 inconclusive
CC(C)CNC(=O)C(NC(=O)c1ccccc1)C1CCN(C(=O)CC(C)C)CC1 (stereo unspecified)	HEK293 tox inconclusive
O=C1CC2(CCN(CC3CC3)CC2)Oc2ccccc21	HEK293 tox inconclusive, NPR1 antag 35.5µM, FLuc inh-1 7.94µM, NIH3T3 tox inconclusive | FLuc SDR no ATP inactive | FLuc SDR ATP inconclusive | FLuc inh-2 inconclusive
CCCCOc1ccc(C(=O)Nc2ccc(-c3nc4ccccc4s3)cc2C)cc1	none (no result: GPT2 inh, HEK293 tox, NPR1 antag, FLuc inh-1, NIH3T3 tox) | FLuc SDR no ATP inactive | FLuc SDR ATP inactive | FLuc inh-2 inactive
COc1ccc(-n2nc(C)c([C@@H]3C=C[C@@H](NC(=O)Nc4cccc(C#N)c4)C3)c2C)cc1	HEK293 tox 89µM, NPR1 antag inconclusive, FLuc inh-1 7.9µM, NIH3T3 tox inconclusive | FLuc SDR no ATP inactive | FLuc SDR ATP inactive | FLuc inh-2 inconclusive
COc1cccc(CN2CCCC(C(=O)NCc3ccccc3)CCNC(=O)CC2)c1 (stereo unspecified)	none
COc1ccccc1C(=O)NCCn1ccn2nc(-c3cc(C)ccc3C)cc2c1=O	HEK293 tox inconclusive, NIH3T3 tox inconclusive
O=C(O)C1CCc2nc(N3CCN(C(=O)C4CCC4)CC3)sc2C1 (stereo unspecified)	FLuc inh-1 6.3µM, NIH3T3 tox inconclusive | FLuc SDR no ATP inactive | FLuc SDR ATP inconclusive | FLuc inh-2 8.8µM
COc1ccc(C(=O)Nc2cc(-c3nc4ccccc4s3)ccc2OC)cc1	none (no result: GPT2 inh, HEK293 tox, NPR1 antag, FLuc inh-1, NIH3T3 tox) | FLuc SDR no ATP inactive | FLuc SDR ATP inactive | FLuc inh-2 inconclusive
CCc1n[nH]c(CC2CCN(C(=O)Nc3ccc4c(c3)OCCO4)CC2)n1	FLuc inh-1 7.9µM | FLuc SDR no ATP inactive | FLuc SDR ATP inactive | FLuc inh-2 inconclusive
Cc1ncccc1C(=O)N1CC(Oc2ccc(-c3nc(-c4ccccc4)no3)cc2)C1	HEK293 tox 13µM, NPR1 antag inconclusive, FLuc inh-1 1µM, NIH3T3 tox inconclusive | FLuc SDR no ATP inactive | FLuc SDR ATP inconclusive | FLuc inh-2 6.2µM
CC(=O)N1CCN(c2nccc(Nc3ccccc3Cl)n2)CC1	none (no result: NPR1 antag, FLuc inh-1)
Cc1ccc(C2=CC(c3ccccc3F)n3c(nc4ccccc43)N2)cc1C (stereo unspecified)	none (no result: GPT2 inh, HEK293 tox, NPR1 antag, FLuc inh-1, NIH3T3 tox) | FLuc SDR no ATP inconclusive | FLuc SDR ATP inconclusive | FLuc inh-2 3.1µM
Cc1cnc(CCNC(=O)Nc2ccc3c(c2)OCCO3)n1Cc1ccc(F)cc1	HEK293 tox 40µM, FLuc inh-1 14µM | FLuc SDR no ATP inactive | FLuc SDR ATP inactive | FLuc inh-2 inconclusive
COc1cccc(NC(=O)CC2CCCN(c3cnn(CC4CC4)c(=O)c3)C2)c1 (stereo unspecified)	HEK293 tox inconclusive, NIH3T3 tox inconclusive
CN1C(=O)CO[C@H](c2ccc(NC(=O)c3cccc(C#N)c3)cc2)[C@H]1CO	none
Cc1nc(CN2CCOc3c(O)cc(-c4nc5ccccc5s4)cc3C2)no1	HEK293 tox inconclusive | FLuc SDR no ATP inactive | FLuc SDR ATP inactive | FLuc inh-2 inactive
Cc1nn(-c2ccc(C(C)C)cc2)c(C)c1[C@@H]1C=C[C@@H](NC(=O)NC(C)C)C1	HEK293 tox 22µM, NPR1 antag 32µM, FLuc inh-1 3.5µM, NIH3T3 tox 28µM | FLuc SDR no ATP inactive | FLuc SDR ATP inactive | FLuc inh-2 inconclusive
CCN1CCN(CCNC(=O)c2cccc3c2CCN3C(=O)Nc2ccc(C)cc2)CC1	HEK293 tox inconclusive, NPR1 antag inconclusive, FLuc inh-1 2µM, NIH3T3 tox inconclusive | FLuc SDR no ATP inconclusive | FLuc SDR ATP 1.6µM | FLuc inh-2 1.1µM
O=c1c2nc(OCc3ccccc3)ccc2ncn1Cc1ccccn1	NIH3T3 tox inconclusive
O=C1NCCCc2[nH]c(-c3cc(-c4cccc(F)c4)no3)nc21	FLuc inh-1 2.8µM | FLuc SDR no ATP inconclusive | FLuc SDR ATP inconclusive | FLuc inh-2 7µM
O=C(NCCC1=CCCCC1)C1CCN(C(=O)c2ncn3c2COC(c2ccc(Cl)cc2)C3)CC1 (stereo unspecified)	HEK293 tox inconclusive, FLuc inh-1 inconclusive
COCCn1ccc2c(C3=CCOCC3)nc(-c3ccc4cn[nH]c4c3)cc21	HEK293 tox inconclusive, NIH3T3 tox inconclusive
O=C(c1ccc(F)cc1)N1CCC(Cc2nc(-c3cnccn3)no2)CC1	HEK293 tox inconclusive, NIH3T3 tox inconclusive
COc1ccc(CN(C)Cc2cccc(C(F)(F)F)c2)cc1	HEK293 tox inconclusive (no result: NPR1 antag, FLuc inh-1)
COc1ccc(NC(=O)C2CCN(C(=O)c3ncn4c3COC(c3ccccc3)C4)CC2)cc1Cl (stereo unspecified)	NPR1 antag inconclusive, FLuc inh-1 1.26µM | FLuc SDR no ATP inactive | FLuc SDR ATP 0.624µM | FLuc inh-2 0.881µM
Cc1ncsc1CN1CCCCC1c1nc(CCOCC2CC2)no1 (stereo unspecified)	HEK293 tox inconclusive, NPR1 antag inconclusive
Cc1cccc(NC(=O)N2CCc3c(C(=O)NC(C)(C)C)cccc32)c1	HEK293 tox inconclusive, FLuc inh-1 7.1µM | FLuc SDR no ATP inconclusive | FLuc SDR ATP inconclusive | FLuc inh-2 8.8µM
O=C(Nc1ccc(F)c(F)c1)C1CCN(C(=O)c2ncn3c2COC(c2ccc(F)cc2)C3)CC1 (stereo unspecified)	HEK293 tox inconclusive, FLuc inh-1 14.1µM | FLuc SDR no ATP inactive | FLuc SDR ATP inconclusive | FLuc inh-2 inconclusive
COc1cc(-c2nc3ccccc3s2)ccc1O	none (no result: GPT2 inh, HEK293 tox, NPR1 antag, FLuc inh-1, NIH3T3 tox) | FLuc SDR no ATP inactive | FLuc SDR ATP inactive | FLuc inh-2 11µM
